Compounds without any hit were thinned out: in the full panel of roughly 83,000, 20% have a hit.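 Percent growth is the endpoint: 0 to 100 indicates growth inhibition (40 means 60% inhibition), 0 means no net growth, and negative values indicate cell death.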 The source made the active and inactive calls. Rule for the calls: active = growth percent below 10; inactive = the rest.
Experiments:
Test in all cases: NCI-60 one-dose screen, 48 h (100 = growth as untreated, 0 = no growth, -100 = all killed)
Details in all cases: 10 µM unless noted
[1] = tested on: T-47D breast
[2] = tested on: BT-549 breast
[3] = tested on: MDA-MB-435 melanoma
[4] = tested on: SW-620 colon
[5] = tested on: MCF7 breast
[6] = tested on: HCT-116 colon
[7] = tested on: HCC-2998 colon
[8] = tested on: KM12 colon

Measured: growth

CCOC(=O)c1c(NC(=O)c2cccc(C(F)(F)F)c2)sc2c(CN3CCN(C)CC3)c(O)ccc12
inactive: [1] 21% | [2] 102%
active: [3] -81.5% | [4] -66.4% | [5] -85.4% | [6] -82.6% | [7] -36.6% | [8] -75.2%

CC(C)(C)OC(=O)N1CCN(S(=O)(=O)/N=C2\NC(=O)NC2=C(Cl)Cl)CC1
inactive: [1] 75.3% | [2] 101% | [3] 103% | [4] 34.3% | [5] 79.7% | [6] 98% | [7] 75% | [8] 107%

O=C(c1cccc(F)c1)n1ccc2cc(NC(=S)Nc3cccnc3)ccc21
inactive: [1] 93.7% | [2] 97.6% | [3] 99% | [4] 93.8% | [5] 85.7% | [6] 105% | [7] 99.7% | [8] 97.9%

COc1cc(O)c2c(c1)[C@H]1O[C@@H]1C[C@H](O)[C@H](O)C(=O)/C=C\C[C@H](C)OC2=O
active: [2] 2.6%
inactive: [1] 30.1% | [3] 19.2% | [4] 21.8% | [5] 43.3% | [6] 27.7% | [7] 65.1% | [8] 90.4%

Nc1nc(-c2cccc([N+](=O)[O-])c2)c(N=Nc2ccccc2Cl)s1
inactive: [1] 57.9% | [2] 71.6% | [3] 89.5% | [4] 54.7% | [5] 66.6% | [6] 32.6% | [7] 107% | [8] 67.4%

O=C1c2c(O)cc(O)cc2O[C@@H](c2ccc(O)cc2)[C@@H]1c1c(O)cc(O)c2c(=O)cc(-c3ccc(O)c(O)c3)oc12
inactive: [1] 105% | [2] 98.3% | [3] 110% | [4] 107% | [5] 99.9% | [6] 100% | [7] 111% | [8] 97.1%

CC(=O)C1=NN(c2ccc(Cl)cc2)C(=O)CN1C
inactive: [1] 96.6% | [2] 96.6% | [3] 103% | [4] 106% | [5] 96.1% | [6] 99.8% | [7] 104% | [8] 102%

Nc1c(C(=O)c2ccccc2)sc2nc(-c3cnccn3)cc(-c3cccs3)c12
inactive: [1] 98.9% | [2] 116% | [3] 98.9% | [4] 105% | [5] 90.8% | [6] 96.5% | [7] 105% | [8] 102%

CCOc1c(C#N)c(Nc2ccc(S(N)(=O)=O)cc2)c(C#N)c2nnc(C)n12
inactive: [1] 104% | [2] 97.6% | [3] 108% | [4] 108% | [5] 97.2% | [6] 116% | [7] 106% | [8] 103%

O=C(CSc1nnc(-c2ccc(Cl)cc2)n1-c1ccccc1)Nc1ccc(F)cc1
inactive: [1] 80.4% | [2] 93.2% | [3] 92.9% | [4] 82.3% | [5] 81.6% | [6] 46% | [7] 100% | [8] 82.4%

Cc1nc(-c2cc3ccccc3c(N3CCN(C)CC3)n2)cs1
inactive: [1] 84.3% | [2] 97.5% | [3] 99.9% | [4] 98.6% | [5] 92.7% | [6] 93% | [7] 95.3% | [8] 103%

CCN(CC)CCN1C(=O)c2c(c3c4cccnc4[nH]c3c3ccc4ccccc4c23)C1=O
inactive: [1] 66% | [2] 85.8% | [3] 87.6% | [4] 53.4% | [5] 17.4% | [6] 63.1% | [7] 77.8% | [8] 81.8%

CCCC(=O)NC(c1cccnc1)c1cc(C(C)=O)c2cccnc2c1O (centres undefined)
inactive: [1] 41.7% | [2] 32.2% | [3] 34.5% | [4] 38% | [5] 18.8% | [6] 25.5% | [7] 24.9% | [8] 21.4%

COc1ccc(-c2nn(-c3ccccc3)cc2/C=C/C(=O)c2ccc(NC(=O)CCCCCCC(=O)NO)cc2)cc1
inactive: [1] 103% | [2] 105% | [3] 104% | [4] 111% | [5] 94.2% | [6] 95.5% | [7] 108% | [8] 95.9%

COc1ccc(-c2no[n+]([O-])c2Nc2ccccc2Br)cc1
inactive: [1] 80% | [2] 113% | [3] 107% | [4] 101% | [5] 84.9% | [6] 93.7% | [7] 111% | [8] 101%

CC(C)c1nn(-c2ccccc2)c(N2CCCCC2)c1/C=N/NC(N)=S
inactive: [1] 66.8% | [2] 85.2% | [3] 97.5% | [4] 101% | [5] 75.7% | [6] 79.1% | [7] 105% | [8] 103%

Nc1ccc(-c2nnc(SCc3ccc(O)c4ncccc34)o2)cc1
active: [1] -19.7% | [2] -11.7% | [3] 7.57% | [4] 5.51% | [5] 2.52% | [6] 0.176% | [8] 0.48%
inactive: [7] 14.3%

C#CCOc1ccc(C(Nc2ccc(Cl)cc2)c2nnnn2C2CCCCC2)cc1 (centres undefined)
inactive: [1] 74.4% | [2] 85.7% | [3] 98% | [4] 94.2% | [5] 75.5% | [6] 61.4% | [7] 98.7% | [8] 95.9%

O=C(Cn1cc(CN2C(=O)c3ccc([N+](=O)[O-])cc3C2=O)nn1)Nc1ccc(F)cc1Cl
inactive: [1] 95.4% | [2] 92.4% | [3] 101% | [4] 99.6% | [5] 93.3% | [6] 102% | [7] 100% | [8] 105%

O=C1CC2(CCOCC2)Oc2ncccc21
active: [4] -54.6%
inactive: [1] 70.6% | [2] 105% | [3] 81.2% | [5] 12.7% | [6] 29% | [7] 25.1% | [8] 12.1%

O=C(Nc1cccc(Cl)c1)Nc1nc2ccc([N+](=O)[O-])cc2s1
active: [1] -11.7% | [2] -28.7% | [3] -8.69% | [4] 3.71% | [5] 4.68% | [6] 0.143% | [7] 5.59% | [8] 0.174%

CC[C@H](C)[C@H]1NC(=O)[C@@H]([C@H](O)C(C)C)NC(=O)[C@@H](C)N(C)C(=O)[C@H](C)N(C)C(=O)[C@H](CC(C)C)NC(=O)[C@H](CC(C)C)N(C)C(=O)[C@H](C)N(C)C1=O
inactive: [8] 16%
active: [1] -6.92% | [2] -4.47% | [3] 5.17% | [4] 5.6% | [5] 1.66% | [6] 1.42% | [7] 2.12%

O=C1[C@H]2Cc3c([nH]c4ccccc34)[C@@H](c3c(Cl)cccc3Cl)N2C(=O)CN1C1CCN(Cc2ccccc2)CC1
active: [3] 0.213% | [6] -1.46%
inactive: [1] 102% | [2] 106% | [4] 44.5% | [5] 47.5% | [7] 102% | [8] 84.5%

COc1cc(/C=N/n2cnc3oc(-c4ccccc4)cc3c2=N)cc(CN2CCCC2)c1O
inactive: [1] 93.3% | [2] 129% | [3] 96.6% | [7] 98.5% | [8] 11.2%
active: [4] -59.4% | [5] -79.3% | [6] -77.8%

Cc1nn(-c2ccccc2)cc1/C=N/Nc1nc(Nc2ccccc2)nc(Nc2ccc(S(N)(=O)=O)cc2)n1
inactive: [1] 18.9% | [2] 21.5%
active: [3] -31.8% | [4] -14.3% | [5] -69.9% | [6] -40.9% | [7] -17.2% | [8] 9.04%

c1ccc(-c2c(-c3ccccc3)[n+](Cc3ccc4ccccc4c3)c(-c3ccccc3)n2Cc2ccc3ccccc3c2)cc1
active: [1] -60.9% | [2] -87.1% | [3] -93.9% | [4] -81.7% | [5] -72.9% | [6] -74.8% | [7] -90.3% | [8] -82.9%

O=C1Nc2ccc(Cl)cc2/C1=C/c1ccc(OCc2ccc(Br)cc2F)cc1
inactive: [1] 106% | [2] 129% | [3] 104% | [4] 97.8% | [5] 87.5% | [6] 96.7% | [7] 112% | [8] 101%

COc1ccccc1N1CCN(C2=NN=C(c3cccc(Cl)c3)c3ccccc3C2)CC1
inactive: [1] 52.5% | [2] 50.5% | [4] 20.9% | [5] 17.4%
active: [3] -3.46% | [6] 7.98% | [7] 8.13% | [8] 6.16%

— PubChem BioAssay (NCI)
